Bioassay records (PubChem BioAssay)
In the library only some 11% were active in any assay of this set; here they are far more common.
G9a block – G9a (human) methyltransferase inhibition. G9a H3K9 monomethylation, AlphaScreen, 2 h. 350,000 tested, 8.8% active. Potency, µM (titrated, usually from 102 µM), for inactives: top-dose activity, negative = inhibition, hits mostly inhibitors. Q96KQ7; note: % is set by controls: 0 for no effect and ±100 for the full control effect; nearly all actives have a fitted effect of over 75% in size
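AlphaScreen read-out: biotin-H3K9 peptide (500 nM) methylation by 20 nM enzyme with 20 uM SAM, 2 h at room temperature after 15 min compound preincubation; anti-monomethyl H3K9 antibody plus donor/acceptor beads, 10 min dark.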
VDR inh – vitamin D3 receptor (human) inhibition | P11473 | VDR-SRC2-3 peptide fluorescence polarization, 2 h | AID 504847 | Potency, µM, for the others: max response, negative = inhibition, usual class: inhibitors | 400,000 tested, 0.93% active; note: % is set by controls: 0 for no effect and ±100 for the full control effect
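Inhibition of the VDR/SRC2-3 peptide interaction is quantified by fluorescence polarization. Compounds (23 nl, pintool) incubate with the reagents for 2 hours at ambient room temperature.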
HP1b binding inh – inhibitors of HP1-beta chromodomain binding to methylated histone tails; P83916; AlphaScreen HP1-beta / biotin-H3K9me3 peptide binding; Potency, µM (doses to about 114 µM), for the others: at the top dose activity change, negative = inhibition, usual class: inhibitors; 390,000 tested, 0.56% active; AID 540317; note: nearly all actives have a fitted effect of over 70% in size
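AlphaScreen: HP1-beta (50 nM) preformed 30 min with biotin-H3(1-18)K9me3 peptide (50 nM) in PBS pH 7.4, 0.01% Tween-20. Compound added for 30 min at RT, then streptavidin donor/nickel chelate acceptor beads (10 ug/mL) for 30 min.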
PLK1 PBD block – blocks phosphopeptide binding to human PLK1 polo-box domain; Plk1 PBD binding of FITC phosphopeptide, fluorescence polarization; Potency, µM, inactives show max response, negative = inhibition, usual class: inhibitors; 360,000 tested, 2.8% active; AID 720504; note: series mostly up to about 57 µM; % is set by controls: 0 for no effect and ±100 for the full control effect; nearly all actives have a fitted effect of over 65% in size
Target sequence (P53350 whole entry, looked up, the tested form may be a part): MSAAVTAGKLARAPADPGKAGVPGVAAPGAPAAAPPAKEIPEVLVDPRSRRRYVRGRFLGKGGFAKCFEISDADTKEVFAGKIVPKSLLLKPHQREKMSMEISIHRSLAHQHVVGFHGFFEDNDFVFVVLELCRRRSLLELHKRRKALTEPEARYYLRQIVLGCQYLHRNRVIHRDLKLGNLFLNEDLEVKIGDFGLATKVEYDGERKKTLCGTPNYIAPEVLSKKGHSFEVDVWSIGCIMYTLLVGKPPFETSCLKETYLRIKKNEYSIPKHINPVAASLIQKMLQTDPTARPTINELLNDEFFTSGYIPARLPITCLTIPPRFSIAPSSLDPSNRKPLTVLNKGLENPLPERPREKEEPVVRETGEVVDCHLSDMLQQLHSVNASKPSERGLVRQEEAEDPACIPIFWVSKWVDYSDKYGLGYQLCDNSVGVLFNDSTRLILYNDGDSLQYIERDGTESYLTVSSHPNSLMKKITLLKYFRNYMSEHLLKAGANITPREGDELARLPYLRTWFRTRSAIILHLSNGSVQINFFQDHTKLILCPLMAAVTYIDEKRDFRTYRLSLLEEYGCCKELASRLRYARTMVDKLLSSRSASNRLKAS
JMJD2A Tudor – inhibitors of human JMJD2A Tudor domain; O75164; AlphaScreen JMJD2A-Tudor / H3K4me3 peptide binding; Potency, µM (doses to about 114 µM), for the others: at the highest dose activity change, negative = inhibition, hits mostly inhibitors; 390,000 tested, 4.4% active; note: % is set by controls: 0 for no effect and ±100 for the full control effect; nearly all actives have a fitted effect of over 50% in size
BAZ2B block – inhibitors of human BAZ2B bromodomain | Q9UIF8 | AlphaScreen BAZ2B-H3K14Ac peptide displacement | Potency, µM (doses to about 114 µM), inactives show at the highest dose activity change, negative = inhibition, actives largely listed as inhibitors | 360,000 tested, 4.4% active | AID 504333; note: % is set by controls: 0 for no effect and ±100 for the full control effect; nearly all actives have a fitted effect of over 60% in size
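Complex of BAZ2B and biotin-H3K14Ac (50 nM apiece) forms over 30 min at RT, then faces library compounds up to 110 uM for another 30 min; AlphaScreen beads added, 20 min dark incubation, luminescence read.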
Starred values were filed as active, the others as inactive; u = inconclusive; x = no result given; [ ] = another dose, or the depositor's remark. Calls come from the whole dose curve; as a rule, active = well fitted curve in the direction sought with a large enough effect; inconclusive = small, poorly fitted or top-dose-only effect, or another doubt; inactive = no such curve, though single readings can be large; an effect the other way counts as inactive or inconclusive. Potency is the fitted concentration of half-maximal effect.

SMILES	G9a block	VDR inh	HP1b binding inh	PLK1 PBD block	JMJD2A Tudor	BAZ2B block
O=C(N/N=C/c1cc([N+](=O)[O-])ccc1O)C1C2CCCCC21 (stereo not given)	u	x	x	x	x	45µM*
Cc1ccc(NC(=O)Cn2c(-c3ccc4c(c3)OCO4)cn(-c3ccccc3)c2=O)cc1C	u	-6%	-18%	x	u	-28%
COc1ccc(NC(=O)CSCC(=O)Nc2sccc2C#N)cc1	40µM*	-11%	25%	-22%	-17%	-6%
CC(NS(=O)(=O)c1ccc(Br)cc1)C(=O)NCc1ccco1 (stereo not given)	u	10%	5%	-20%	-6%	-33%
O=C(O)COc1ccc2c(c1)O/C(=C\c1ccco1)C2=O	10µM*	-1%	40µM*	24µM*	20µM*	40µM*
COc1ccc(C2CC(=O)c3cc(-c4nc(-c5cccc([N+](=O)[O-])c5)cs4)c(=O)n(-c4ccccc4C)c3C2)cc1 (stereo not given)	3.5µM*	1%	24%	x	-16%	u
COCCNC(=O)C1CCCN(C(=O)c2cc(-c3cccs3)oc2C)CC1 (stereo not given)	x	x	x	-4%	x	x
O=C(N/N=C/c1ccc(O)cc1)c1[nH]c2ccc(Br)cc2c1-c1ccccc1	32%[59 µM]	5%	62%	-3%	-24%	-12%
O=C(NCc1ccncc1)c1ccccc1Nc1ccc(SC(F)F)cc1	45µM*	13%	14%	1%	-31%	-33%
CC(C)C[C@H](NC(=O)c1nc[nH]c1C(=O)N[C@@H](CCCCN)C(=O)OC(C)(C)C)C(=O)OC(C)(C)C	x	-20%	32%	7%	-35%	x
Cc1cc(C)n2nc(CC(=O)NCc3ccccc3Cl)nc2n1	-12%	-2%	30%	2%	-6%	-4%
COc1ccc(NC(=O)COC(=O)Cc2ccccc2[N+](=O)[O-])cc1OC	-4%	-23%	42%	3%	-10%	-17%
Cc1ccc(NCC(O)C(O)C(O)CO)c(N=Nc2ccccc2)c1C (stereo not given)	-45%[12.7 µM]	0%	u	2%	u	11µM*
COc1cc2nc(/C=C/c3cc(OC)c(OC)c(OC)c3)sc2cc1SC	11%[59 µM]	-11%	136%	6%	16%	23%
CC[C@H](C)[C@@H]1NC(=O)c2cc([N+](=O)[O-])cc(I)c2NCC[C@@H](C(N)=O)NC(=O)[C@H](CCCN=C(N)N)NC1=O	14µM*	-25%	34%	3%	-28%	u
c1ccc2c(c1)OCC(c1nn3c(Cn4nnc5ccccc54)nnc3s1)O2 (stereo not given)	5µM*	u	u	24µM*	u	50µM*
NC/C=C/C(=O)O	7%[59 µM]	2%	x	x	x	x
COc1nccnc1NS(=O)(=O)c1ccc(NC(=S)NC(=O)/C=C/c2ccccc2)cc1	u	u	-7%	30µM*	79µM*	-13%
CC(=O)Oc1ccc(N2C(=O)C3C(C2=O)C2(C)C=CC3(C)O2)cc1 (stereo not given)	5.6µM*	x	x	x	x	-11%
CC1(C(=O)NS(=O)(=O)c2ccc3c(c2)CCO3)CCN1C(=O)C1(c2ccc(Cl)cc2)CC1 (stereo not given)	x	x	x	-23%	x	x
Cn1c(CNc2ccc(F)cc2)nc2ccccc21	13%	-1%	12%	-25%	-26%	-33%
CCOC(=O)C(C)(C)Oc1cccc2c1S(=O)(=O)c1ccccc1-2	x	-2%	26%	5%	13%	x
COc1ccc(CN(C)C(=O)Cc2ccc(OC)c(S(=O)(=O)N3CCOCC3)c2)cc1	-30%[0.501 µM]	11%	39%	-1%	-13%	-35%
c1cncc(-c2nnc(-c3cccnc3)nn2)c1	8.9µM*	-50%	u	6.7µM*	-25%[57.1 µM]	-36%
CCCOc1ccc(C(C(=O)OCCN(CC)CC)c2ccccc2)cc1 (stereo not given)	8.9µM*	-19%	-34%	-11%	-21%[11.4 µM]	50µM*
SMILES	G9a block	VDR inh	HP1b binding inh	PLK1 PBD block	JMJD2A Tudor	BAZ2B block
COC(=O)c1ccc([C@H]2CC(=O)O2)cc1	x	-4%	17%	-8%	-15%	-5%[57.1 µM]
CCn1c(CCCOc2ccc(Cl)cc2Cl)nnc1SCC(=O)Nc1cc(F)ccc1C	12%[59 µM]	4%	21%	5%	-23%	2%
CCc1nc2ccc(C(=O)NCCOc3ccc(OC)cc3)cn2c1N(C)CCCc1ccccc1	x	x	x	-8%	x	x
O=C(NNC(=S)Nc1ccccc1)c1cccnc1	56µM*	15%	38%	-6%	-12%	-23%
Nc1nc(Cl)nc2ccc(Br)cc12	-6%[59 µM]	-17%	22%	17µM*	-23%	0%
N#C/C(=C(/O)CSc1ccccn1)c1nc2ccccc2s1	45µM*	-18%	44%	-8%	-8%	-16%
CN(C)CCN(C(=O)c1ccc2c(c1)CCCC2)c1nc2cc3c(cc2s1)OCCO3	x	-21%	u	-1%	45µM*	-1%
COc1ccc(/C=C2\SC(=S)NC2=O)cc1OS(=O)(=O)c1ccc(NC(C)=O)cc1	u	-14%	-14%	u	-35%	-38%
COc1ccccc1C(=O)N1CCN(C2CCN(Cc3ccccc3)CC2)CC1	10µM*	6%	u	-5%	7.9µM*	56µM*
CC(C)n1cnc2cc(NCc3nc4ccccc4n3C)ccc21	45µM*	-16%	10%	0%	u	u
O=C(NNC(=O)C1CCN(Cc2ccc(F)cc2Cl)CC1)Nc1ccc([N+](=O)[O-])cc1	x	10%	69%	-22%	-24%	-18%
Nc1sc(Cc2ccccc2)cc1C(=O)NC1CCCCC1	x	x	x	27µM*	x	x
O=C(Nc1ccc2c(c1)CCC2)c1ccc(Cl)nc1	1%	5%	53%	0%	-3%	-4%
CC(=O)Nc1ccccc1OCC(=O)NCCc1ccc(Cl)cc1Cl	-47%	-12%	6%	-1%	-12%	-3%
CCCN(CCC)C(=O)Cn1c(=O)n(-c2ccc(C)c(C)c2)c(=O)c2c3c(sc21)CCCCC3	5%[59 µM]	3%	19%	x	-1%	2%
Nc1[nH]n(-c2ccccc2)c(=O)c1N=Nc1ccccc1[N+](=O)[O-]	-11%	8%	0%	-8%	-21%	-25%
COC(=O)[C@@]12C[C@@H](CC(=O)NCc3cccc4ccccc34)C(=O)N(Cc3ccco3)C1=CCC(C)(C)C2	x	x	x	-6%	x	x
COc1ccc(-n2cc(-c3ccc4c(c3)OCO4)n(CC(=O)Nc3cc(Cl)ccc3C)c2=O)cc1	u	u	4%	x	-20%	89µM*
N#Cc1c(N)oc(-c2ccc3c(c2)OCO3)c1-c1ccc2c(c1)OCO2	50µM*	-11%	2%	-16%	-32%	u
CCOc1cc(C(=S)N2CCCCC2)ccc1OCC(=O)NCc1ccccc1	8%[12.7 µM]	6%	-34%	u	-25%	-5%
